{"source": "PubChem BioAssay AID624256", "about": "(NMMLSC, 2012)", "note": "“And” between values parts separate entries of the source, which are not always exact repeats. Equal entries are not always repeated. Screen size: about 360,000 compounds; about 3,700 (1%) were called active. Another 2% or so got no clear call; they are omitted. The sample holds actives, similar compounds and a random draw of the others, so the mix is not that of the screen.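 Rule for the calls: active = normalized GFP-positive differentiation at or above the plate's own cutoff, the solvent-only control mean plus 3 SD; inconclusive = no clear call, values can overlap the other calls; inactive = the rest.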", "data": [{"experiment": "induction of myeloid progenitor differentiation, primary screen, cell-based, flow cytometry, MLPCN library (AID 624256);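 for GFP+ MAC1+ double positive: cells exposed to compound for four days before flow analysis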;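 for normalized GFP-positive differentiation: cells exposed to compound for four days before flow analysis; 0% = DMSO wells and 100% = fulvestrant positive control at 5 µM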", "details": "ER-HoxA9 myeloid progenitors, lysozyme-GFP differentiation, at 10 µM; GFP+ MAC1+ double positive: measured here: differentiation confirmed by MAC1 staining, stronger effect = higher value; normalized GFP-positive differentiation: stronger effect = higher value", "values": [{"smiles": "CCOC(=O)C(C(=O)c1ccccc1)C(c1ccccc1)c1nccc2ccccc12", "note": "(stereo not given)", "GFP+ MAC1+ double positive": "0.2%", "outcome": "inactive"}, {"smiles": "C[C@H]1COc2cc(N3CCSCC3)ccc2S(=O)(=O)N1", "GFP+ MAC1+ double positive": "0.8%", "outcome": "inactive"}, {"smiles": "O=C(NC(c1ccc(-c2ccccc2)cc1)c1cnccn1)C1CCN(CCOc2ccc(Cl)cc2Cl)CC1", "note": "(stereo not given)", "GFP+ MAC1+ double positive": "1.7%", "outcome": "inactive"}, {"smiles": "OC(c1cc(Cl)cc(Cl)c1)c1ncc(-c2ccccc2C(F)(F)F)[nH]1", "note": "(stereo not given)", "GFP+ MAC1+ double positive": "1.7%", "outcome": "inactive"}, {"smiles": "CCOC(=O)C1=C(CN2CCc3ccccc32)NC(=O)NC1c1cccc([N+](=O)[O-])c1", "note": "(stereo not given)", "GFP+ MAC1+ double positive": "1.5%", "normalized GFP-positive differentiation": "18.4% (active)"}, {"smiles": "CCCCn1c(N)c(N(CC)C(=O)c2ccc(N(C)S(=O)(=O)c3ccc(C)cc3)cc2)c(=O)[nH]c1=O", "GFP+ MAC1+ double positive": "1.1%", "outcome": "inactive"}, {"smiles": "CC(=O)N(CCCN(C)C)c1nc2ccc(C)cc2s1", "GFP+ MAC1+ double positive": "0.6%", "normalized GFP-positive differentiation": "33.5% (active)"}, {"smiles": "CC(C)N(C(=O)[C@H]1C[C@H](CC(=O)NCCC2=CCCCC2)C(=O)N2CCc3c([nH]c4cc(CCC(=O)N(C)C)ccc34)[C@]12C)C(C)C", "GFP+ MAC1+ double positive": "0.4%", "outcome": "inactive"}, {"smiles": "Nc1nc(Nc2ccccc2F)nc(NC2CCCCC2)c1[N+](=O)[O-]", "GFP+ MAC1+ double positive": "5.3%", "normalized GFP-positive differentiation": "25.3% (active)"}, {"smiles": "CSc1ccc(CN2CCC2(C)C(=O)NCc2ccccc2Br)cc1", "note": "(stereo not given)", "GFP+ MAC1+ double positive": "0.7%", "outcome": "inactive"}, {"smiles": "O=C(CN1CCN(C(=O)c2ccco2)CC1)Nc1ccc(Cl)c(C(F)(F)F)c1", "GFP+ MAC1+ double positive": "0.9%", "outcome": "inactive"}, {"smiles": "O=S1(=O)CC(N2CCN(Cc3ccccc3F)CC2)CN1Cc1cn(Cc2cccc(C(F)(F)F)c2)nn1", "note": "(stereo not given)", "GFP+ MAC1+ double positive": "1%", "outcome": "inactive"}, {"smiles": "CCOC(=O)[C@H]1Nc2ccc(Cl)cc2[C@@H]2[C@H]1C1CC(c3ccccc31)N2C(=O)OCc1ccccc1", "note": "(stereo not given in full)", "GFP+ MAC1+ double positive": "1%", "outcome": "inactive"}, {"smiles": "Oc1ccc2ccc3cccc[n+]3c2c1", "GFP+ MAC1+ double positive": "0.9%", "normalized GFP-positive differentiation": "10.9% (active)"}, {"smiles": "CCCCNC(=O)C[C@@H]1C[C@@]2(C(=O)OCC)CCC=C2N(Cc2cccc3ccccc23)C1=O", "GFP+ MAC1+ double positive": "0.6%", "outcome": "inactive"}, {"smiles": "Cc1ccccc1S(=O)(=O)N1[C@@H](c2cccc(Cl)c2)C(C(=O)OC(C)(C)C)=CC[C@H]1c1ccc(Cl)cc1", "GFP+ MAC1+ double positive": "0.4%", "outcome": "inactive"}, {"smiles": "O=C(NCC(O)c1nc2ccccc2[nH]1)c1ccc(Br)cc1", "note": "(stereo not given)", "GFP+ MAC1+ double positive": "0.9%", "outcome": "inactive"}, {"smiles": "Nc1nc2cc(Cl)ccc2n1N", "GFP+ MAC1+ double positive": "1.5%", "outcome": "inactive"}, {"smiles": "Cc1ccc(C(=O)NC2CCCC(C)C2C)cc1S(=O)(=O)N1CCCCC1", "note": "(stereo not given)", "GFP+ MAC1+ double positive": "2.2%", "normalized GFP-positive differentiation": "27.1% (active)"}, {"smiles": "CCOC(=O)[C@]12CCC=C1N(Cc1cccc3ccccc13)C(=O)[C@H](CC(=O)NCc1cccc(C(F)(F)F)c1)C2", "GFP+ MAC1+ double positive": "0.3%", "outcome": "inactive"}, {"smiles": "COC(=O)c1ccc(NCc2cc(O)ccc2O)cc1", "GFP+ MAC1+ double positive": "1.6%", "outcome": "inactive"}, {"smiles": "N#CC1=C(N)Oc2c(ccc3cccnc23)C1c1ccncc1", "note": "(stereo not given)", "GFP+ MAC1+ double positive": "0%", "outcome": "inactive"}, {"smiles": "CC1(C)OC(=O)C2=C(C[C@@H](C3CC3)O[C@H]2CCc2cccc(Cl)c2)O1", "GFP+ MAC1+ double positive": "0.7%", "outcome": "inactive"}, {"smiles": "O=C(O)c1ccc(N/N=C/c2cn(-c3ccccc3)nc2-c2cccs2)cc1", "GFP+ MAC1+ double positive": "0.5%", "normalized GFP-positive differentiation": "10.8% (active)"}, {"smiles": "O=C1NC[C@H](Cc2ccc(O)cc2)N(C[C@H]2CCCN2C[C@H](Cc2ccccc2)N2C[C@H](Cc3ccccc3)N(CCc3ccccc3)C(=O)C2=O)C1=O", "GFP+ MAC1+ double positive": "1%", "outcome": "inactive"}, {"smiles": "CC1(C)OC(=O)C2=C(C[C@@H](C3CCCC3)O[C@@H]2c2ccc(Cl)cc2)O1", "GFP+ MAC1+ double positive": "1.8%", "outcome": "inactive"}, {"smiles": "COCCn1c(=S)[nH]c2cc(C(=O)NCCc3ccc(OC)c(OC)c3)ccc2c1=O", "GFP+ MAC1+ double positive": "2.7%", "outcome": "inactive"}, {"smiles": "CC(CNC(=O)c1ccc(Br)o1)NC(=O)c1ccc(Br)o1", "note": "(stereo not given)", "GFP+ MAC1+ double positive": "4.1%", "outcome": "inactive"}, {"smiles": "COc1ccc(-c2nc3cnccn3c2NC2CCCCC2)cc1-c1cccc(Cl)c1", "GFP+ MAC1+ double positive": "2.8% and 1.8%", "outcome": "inactive"}, {"smiles": "COc1ccc(-c2nc3cc(C)ccn3c2NC2CCCCC2)cc1SC1CCCCC1", "GFP+ MAC1+ double positive": "2.4% and 7.4%", "normalized GFP-positive differentiation": "300% (active) and 217% (active)"}, {"smiles": "C[C@H](NC(=O)[C@@H]1CCCN1C(=O)[C@@H]1CCCN1C(=O)c1ccccc1)c1ccccc1", "GFP+ MAC1+ double positive": "0.7%", "outcome": "inactive"}, {"smiles": "CN1C(=O)[C@H]2[C@@H](C3CC3)N3C(=O)CN(Cc4ccccc4)C(=O)[C@@]3(C)[C@H]2C1=O", "GFP+ MAC1+ double positive": "1.6%", "outcome": "inactive"}, {"smiles": "O=C(NCCN1CCOCC1)c1ccccc1N1C(=O)[C@@H]2Cc3c([nH]c4ccccc34)C(c3cccc(Cl)c3)N2C1=O", "note": "(stereo not given in full)", "GFP+ MAC1+ double positive": "2.3%", "outcome": "inactive"}, {"smiles": "CCC(C)CN1C(=O)CSCC1(C)C(=O)NCc1ccccc1", "note": "(stereo not given)", "GFP+ MAC1+ double positive": "1.5%", "outcome": "inactive"}, {"smiles": "N#Cc1c(C(F)(F)F)cc(-c2ccccc2)nc1SCC(=O)N1CCOCC1", "GFP+ MAC1+ double positive": "1.4%", "outcome": "inactive"}, {"smiles": "COC(=O)c1ccc2nc(C3CCCCC3)c(Cc3cccc(F)c3)n2c1", "GFP+ MAC1+ double positive": "0.7%", "outcome": "inactive"}, {"smiles": "CC(=O)Nc1cccc(OCC(=O)/C=C2\\N(C)c3ccccc3C2(C)C)c1", "GFP+ MAC1+ double positive": "0.5%", "normalized GFP-positive differentiation": "24.3% (active)"}, {"smiles": "COC(=O)[C@@]12C[C@@H](CC(=O)NCc3cccc(C(F)(F)F)c3)C(=O)N(Cc3ccco3)C1=CCC(C)(C)C2", "GFP+ MAC1+ double positive": "3.5%", "outcome": "inactive"}, {"smiles": "Cc1ccc(NS(=O)(=O)c2cc3c(cc2Br)NC(=O)CO3)cc1C", "GFP+ MAC1+ double positive": "2.1%", "outcome": "inactive"}, {"smiles": "Cc1cc2nc(-c3ccc(Cl)cc3)c(Cc3cccc(F)c3)n2c(C)c1Br", "GFP+ MAC1+ double positive": "1.3%", "outcome": "inactive"}, {"smiles": "COc1ccc(CN(Cc2ccc(OC)cc2)C(=O)c2cccs2)cc1", "GFP+ MAC1+ double positive": "0.3%", "outcome": "inactive"}, {"smiles": "O=C1CCCCN1CCCC(=O)N1CCCC(Nc2ccc(F)cc2)C1", "note": "(stereo not given)", "GFP+ MAC1+ double positive": "45%", "normalized GFP-positive differentiation": "233% (active)"}, {"smiles": "CCOC(=O)N1CCN(C(=O)c2cc3c(-c4ccc(Cl)cc4)nn(C)c3s2)CC1", "GFP+ MAC1+ double positive": "33.3%", "normalized GFP-positive differentiation": "83.1% (active)"}, {"smiles": "COc1cccc(CNC(=O)[C@@H]2CCCN2C(=O)[C@@H]2CCCN2C(=O)c2ccccc2)c1", "GFP+ MAC1+ double positive": "0.5%", "outcome": "inactive"}, {"smiles": "CCC(C(=O)OC)n1cnc2scc(-c3ccc(C)cc3)c2c1=O", "note": "(stereo not given)", "GFP+ MAC1+ double positive": "0.9%", "outcome": "inactive"}]}]}
